Drawing on ChEMBL document CHEMBL3433997, “St. Jude Leishmania screening dataset” (2016), this text covers inhibition for 37 molecules.

Each structure is given as a SMILES string.

In general, inhibition refers to the drop in the measured response relative to a control, in per cent.

Holding throughout (type): functional
For assay [1], the target named is Solute carrier family 2, facilitated glucose transporter member 1 (Homo sapiens) (UniProt P11166). Description: ST_JUDE_LEISH: Cytotoxicity at 2uM final concentration against transgenic Leishmania Mexicana promastigotes LmGLUT1 that are glucose transport deficient and complemented with the human glucose transporter GLUT1. Activity is measured by DNA content using SYBR green in vitro.

For assay [2], the target named is Hexose transporter 1 (Plasmodium falciparum) (UniProt O97467). Description: ST_JUDE_LEISH: Cytotoxicity at 2uM final concentration against transgenic Leishmania Mexicana promastigotes LmPfHT that are glucose transport deficient and complemented with the Plasmodium falciparum hexose transporter. Activity is measured by DNA content using SYBR green in vitro.
The target of assay [3] is Glucose transporter (Leishmania mexicana) (UniProt O61059). Description: ST_JUDE_LEISH: Cytotoxicity at 2uM final concentration against transgenic Leishmania Mexicana promastigotes LmGT2 that are glucose transport deficient and complemented with the L. Mexicana glucose transporter 2. Activity is measured by DNA content using SYBR green in vitro.

Sequence of Solute carrier family 2, facilitated glucose transporter member 1 (Homo sapiens) (P11166 whole entry): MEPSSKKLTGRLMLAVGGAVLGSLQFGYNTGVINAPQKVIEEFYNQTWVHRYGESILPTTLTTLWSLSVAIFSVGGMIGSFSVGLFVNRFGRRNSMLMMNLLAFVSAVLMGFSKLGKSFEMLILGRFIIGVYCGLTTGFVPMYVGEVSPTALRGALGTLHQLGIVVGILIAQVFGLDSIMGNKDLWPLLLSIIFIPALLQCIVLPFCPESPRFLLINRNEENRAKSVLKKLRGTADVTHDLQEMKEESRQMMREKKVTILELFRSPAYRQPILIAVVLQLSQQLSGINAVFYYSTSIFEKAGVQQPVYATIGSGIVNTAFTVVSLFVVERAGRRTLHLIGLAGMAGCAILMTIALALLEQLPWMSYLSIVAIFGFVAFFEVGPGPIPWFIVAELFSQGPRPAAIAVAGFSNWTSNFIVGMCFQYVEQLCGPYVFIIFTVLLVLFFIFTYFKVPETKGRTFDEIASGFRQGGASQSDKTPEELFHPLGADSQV

`COc1ccc2c(-c3ccccc3)noc2c1`: the values for the inhibition in assay [1], in assay [2] and in assay [3] were 0.37%, 0.1% and 1.42%, respectively.
The like results for `COc1cccc(NC(=O)c2cc(C(=O)Nc3cccc(OC)c3)cc([N+](=O)[O-])c2)c1` were, in that order, 2.37%, 3.98% and 1.08%.
In the same order, the values of `Cn1cncc1-c1cc2c(Nc3ccc(OCc4ccccc4)cc3)ncnc2cn1` are 4.63%, 5.99% and 1.66%.
In the same order, the values of `CCCOC(=O)C1=C(C)NC2=C(C(=O)CC(c3ccc(OC)c(OC)c3)C2)C1c1cccc(O)c1` (stereo unspecified) are 8.78%, 9.73% and 8.46%.
In the case of `Nc1nc(N)c2c(ccc3c2ccn3CC2CC2)n1`, the inhibition in assay [1] worked out at 2.11%; in assay [2], 6.17%; in assay [3], 0.91%.
As for `c1ccc2[nH]c(-c3ccc(-c4ccc(CN5CCCCC5)cc4)cc3)nc2c1`, the inhibition in assay [1] was 18.2%; in assay [2], 12.9%; in assay [3] it was 10.6%.
In the same order, the values of `CN(C)c1ccc(NC(=O)Nc2ccnc3ccc(Br)cc23)cc1` are 2.25%, 3.91% and 0.43%.
Consider `CCCc1ccc(NC(=O)c2cccc(CN3CCCN(Cc4cccc(O)c4)CC3)c2)cc1`, for which the inhibition was -0.09% in assay [1], 2.34% in assay [2] and 0.71% in assay [3].
In the same order, the values of `CC(C)(C(=O)Nc1ccc(C2CCC(NCC3CC3)CC2)c(Cl)c1)c1cccc(OC(F)F)c1` (stereo unspecified) are 9.94%, 8.75% and 9.65%.
With `COc1cc(Br)c(NC(=O)Nc2ccc(C(F)(F)F)c(O[C@@H]3CCN(C)C3)c2)cc1OC`, the figures for the inhibition in assay [1], in assay [2] and in assay [3] were 2.53%, 2.26% and 1.55%, respectively.
In the same order, the values of `Fc1ccc(NC(=S)NCCc2ccccc2)cc1` are 0.73%, -2.25% and 0.04%.
In the same order, the values of `CCCN(CCC)C(=O)c1cc(C(=O)N[C@@H](Cc2ccccc2)[C@H](O)CNC(C)(C)c2cccc(C(F)(F)F)c2)cc(N2CCCCS2(=O)=O)c1` are -1.43%, 4.18% and -1.54%.
In the case of `O=C(Nc1ccc(OCc2ccccc2)cc1)c1nc2ccccc2nc1Cl`, the inhibition in assay [1] turned out to be 1.33%; in assay [2], 1.29%; in assay [3], 1.34%.
For `O=S(=O)(NCCN1CCCC1)c1ccc(-c2ccc(CNC3Cc4ccccc4C3)cc2)s1`, the figures for the inhibition in assay [1], in assay [2] and in assay [3] were 5.8%, 12.6% and 1.34%, respectively.
Regarding `O=C(NC1CCC1)C1CCN(C(c2ccc(Cl)cc2)c2ccc(Cl)cc2)CC1`, the inhibition was -0.62% in assay [1], 1.93% in assay [2] and -0.82% in assay [3].
As to `N#Cc1ccc(N/C(=N\c2cccc(Cl)c2Cl)NC2Cc3ccccc3C2)c(O)c1`, the figures for the inhibition in assay [1], in assay [2] and in assay [3] were 2.33%, 2.84% and 3.97%, respectively.
In the same order, the values of `NC1CCN(CCc2ccc(NS(=O)(=O)c3cccc4ccccc34)cc2)CC1` are -0.69%, -3.38% and 0.61%.
In the same order, the values of `COc1ccc(CN(C)CCOc2ccc(NC(=O)c3cccc4c(=O)c5cc(SC)ccc5[nH]c34)cc2)cc1OC` are 10.2%, 8.45% and 3.5%.
In the same order, the values of `Cc1cccc(Nc2nc(N)c3ccccc3n2)c1` are 20.9%, 16.5% and 5.71%.
For `CS(=O)(=O)c1cc2c(Nc3ccc(N4CCOCC4)cc3)c(C(N)=O)cnc2cc1Br`, the inhibition in assay [1] was determined as 4.41%; in assay [2], 1.07%; in assay [3], 3.69%.
The like results for `O=C(Nc1cccc(CN2CCN(C(=O)c3ccccc3)CC2)c1)c1ccco1` were, in that order, 3.67%, 3.78% and 7.1%.
In the same order, the values of `Cc1n[nH]c2ccc(-c3cc(OC[C@@H](N)Cc4ccccc4)cnc3-c3ccc(OCc4cccc(F)c4)cc3)cc12` are -0.24%, 0.68% and -0.73%.
The like results for `CSc1ccc(CN2CCC(NC(=O)c3ccc(-c4cccc(Cl)c4)s3)CC2)cc1` were, in that order, 7.55%, 6.28% and 2.36%.
For the molecule `Cc1sc(CNCCCNc2cc(=O)c3ccccc3[nH]2)c(I)c1C`, the values for the inhibition in assay [1], in assay [2] and in assay [3] were 3.11%, 2.66% and 1.68%, respectively.
`NS(=O)(=O)c1cccc(Nc2nccc(-c3c(-c4cccc(NC(=O)c5c(F)cccc5F)c4)nn4ccccc34)n2)c1`: the inhibition amounted to 2.78% in assay [1], 7.67% in assay [2] and 1.61% in assay [3].
In the same order, the values of `COc1ccc(CNc2nccc3ccc(-c4ccc(N)nc4)cc23)cc1` are -2.02%, -0.06% and -0.73%.
The like results for `CCCNC(=O)c1cncc(-c2cccc(CNC3Cc4ccccc4C3)c2)c1` were, in that order, -1.27%, -1.42% and -1.3%.
Take `COc1ccc(Nc2nccc(N3CCC(NC(=O)c4cc5ccccc5s4)C3)n2)cc1` (stereo unspecified): the inhibition in assay [1] is -3.12%; in assay [2], 1.28%; in assay [3], -1.61%.
For the molecule `O=c1cc(NCCCNCc2cc(Br)cs2)[nH]c2ccccc12`, the inhibition in assay [1] came out at 3.94%; in assay [2] it was 2.8%; in assay [3], 2.59%.
Regarding `COc1ccc(Cl)cc1-c1nc(C(=O)NCCN2CCCCC2)c(C)s1`, the inhibition in assay [1] came out at 1.59%; in assay [2], 2.9%; in assay [3] it was 5.49%.
The like results for `N[C@@H](CCNC1CCN(c2cccc(C(F)(F)F)c2)CC1)Cc1ccc(F)c(F)c1` were, in that order, 99.5%, 54.5% and 101%.
In the same order, the values of `O=C(N[C@@H](CC1CCCCC1)C(=O)NC1CCCc2ccccc21)c1ccc(O)c(-c2cccc(C(F)(F)F)c2)c1` (stereo partly specified) are 4.07%, 1.73% and 2.66%.
In the same order, the values of `c1cc(CNCCN2CCNCC2)cc(-c2ccc(-c3nc4ccccc4[nH]3)cc2)c1` are 18.3%, 16.8% and 13.2%.
As for `Nc1c(Cl)cc(C(O)CNCCCCCOCCc2ccc3occc3c2)cc1Cl` (stereo unspecified), the inhibition is 3.53% in assay [1], 3.64% in assay [2] and 1.96% in assay [3].
With `O=C1NC(=O)C(c2cccc(NC(=O)c3ccncc3)c2)=C1c1ccccc1`, the results for the inhibition in assay [1], in assay [2] and in assay [3] were 1.05%, 1.65% and -4.34%, respectively.
In the same order, the values of `FC(F)(F)COc1ccc2ccccc2c1CCNCCCCNCCc1c(OCC(F)(F)F)ccc2ccccc12` are 105%, 103% and 107%.
Regarding `Nc1ncc(-c2ccc(F)cc2)c2ccc(-c3cccc(F)c3)cc12`, the values for the inhibition in assay [1], in assay [2] and in assay [3] were 5.19%, 5.19% and 2.72%, respectively.
